Bioassay records as filed in PubChem BioAssay.
Only some compounds are listed: those with a hit (about 11% of all), similar ones and a draw of the others.
USP28 inh: inhibitors of human USP28 deubiquitinase; Q96RU2; purified USP28, Ub-rhodamine cleavage fluorescence, 30 min; inhibition, % at 25 µM; actives 3% (n = 47,000)
USP17 block: human USP17-like deubiquitinase inhibition; A8MUK1; purified USP17, Ub-rhodamine cleavage fluorescence, 3 h; inhibition, % at 50 µM; actives 6.5% (n = 47,000)
USP30 inh: inhibitors of human USP30 deubiquitinase. Q70CQ3. purified USP30, Ub-rhodamine cleavage fluorescence. inhibition, % at 25 µM. actives 5.3% (n = 47,000). AID 1645860
Target sequence (Q70CQ3 whole entry, looked up): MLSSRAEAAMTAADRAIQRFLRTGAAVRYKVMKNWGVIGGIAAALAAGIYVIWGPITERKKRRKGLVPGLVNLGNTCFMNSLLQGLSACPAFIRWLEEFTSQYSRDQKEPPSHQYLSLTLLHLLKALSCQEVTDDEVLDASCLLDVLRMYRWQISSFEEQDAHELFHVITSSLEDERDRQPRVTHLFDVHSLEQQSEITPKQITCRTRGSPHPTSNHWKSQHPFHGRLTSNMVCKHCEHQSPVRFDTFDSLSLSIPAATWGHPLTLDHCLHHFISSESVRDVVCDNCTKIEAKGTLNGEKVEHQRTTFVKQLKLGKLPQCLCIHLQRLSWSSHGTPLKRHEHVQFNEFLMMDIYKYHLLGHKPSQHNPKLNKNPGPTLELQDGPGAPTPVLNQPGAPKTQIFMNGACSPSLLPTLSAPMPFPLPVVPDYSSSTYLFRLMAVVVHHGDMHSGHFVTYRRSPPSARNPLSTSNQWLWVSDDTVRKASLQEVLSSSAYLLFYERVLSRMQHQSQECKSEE
Starred values were filed as active, the others as inactive. Rule as the data show it: active = inhibition above about 30%; inactive = the rest.

How did O=C(Nc1ccc2c(c1)COC2=O)c1ccc(F)cc1 do in these assays?
USP28 inh: 0; USP17 block: 19; USP30 inh: -2

What do the screens show for `Cc1c(C(=O)Nc2ccc(-c3nnc4n3CCCCC4)cc2)oc2c1ccc1ccccc12`?
USP28 inh: 68*; USP17 block: -3; USP30 inh: -12

Results for CN(C(=O)COc1ccccc1-c1nnc(-c2ccccc2)o1)c1ccccc1 ?
USP28 inh: 9; USP17 block: 9; USP30 inh: 30

How did CCOC(=O)c1sc2c(c1C)c(=O)n(Cc1ccccc1)c(=O)n2CC(N)=O do in these assays?
USP28 inh: 0; USP17 block: 22; USP30 inh: 55*

What do the screens show for `CN1CC[C@@]2(C(=O)Nc3ccccc3)CCN(C(=O)Nc3ccccc3)CC[C@@H]12`?
USP28 inh: -6; USP17 block: -18; USP30 inh: 2

What do the screens show for `CCn1c(=O)c(-c2ccc(C(=O)Nc3cc(C)ccc3OC)cc2)nc2cccnc21`?
USP28 inh: 11; USP17 block: 37*; USP30 inh: 21

How did CC(=O)c1ccc(NC(=O)CSc2nc3nc(C)ccc3o2)cc1 do in these assays?
USP28 inh: -7; USP17 block: 46*; USP30 inh: -16

Results for CC1CC(=O)Nc2ccccc2N1S(=O)(=O)c1ccc(C#N)cc1 (configuration not stated) ?
USP28 inh: 21; USP17 block: 2; USP30 inh: 55*

Results for COc1cccc(C(C)NC(=O)c2ccc(-c3ccc(N4CCCC4)nn3)cc2)c1 (configuration not stated) ?
USP28 inh: -5; USP17 block: -5; USP30 inh: -6

How did Cc1ccc(-n2c(SCC(=O)c3ccccc3)nc3sc4c(c3c2=O)CCN(Cc2ccccc2)C4)cc1 do in these assays?
USP28 inh: -62; USP17 block: -74; USP30 inh: -393

Results for O=C(NCc1ccco1)c1ccc(Oc2cc(Cl)cc(Cl)c2)o1 ?
USP17 block: 37*

What do the screens show for `COc1ccc(CN2Cc3ccccc3OC3(CCC(CO)CC3)C2)cc1C` (configuration not stated)?
USP28 inh: -9; USP17 block: -26; USP30 inh: -25

What do the screens show for `CN1C(=O)CC[C@]2(C(=O)NCc3ccccn3)CCCC[C@@H]12`?
USP17 block: -10

How did COC(=O)c1cc(OC)cc(O)c1C(=O)c1c(O)cc2cc(C)oc(=O)c2c1O do in these assays?
USP28 inh: 4; USP17 block: 8; USP30 inh: 12

What do the screens show for `Cc1cc(C)c(C#N)c(SCC(=O)Nc2c(C#N)cnn2-c2ccccc2)n1`?
USP17 block: 37*

Results for OCCN1CCN(CCc2c3c(cc4c2CCC4)CCC3)CC1 ?
USP28 inh: 3; USP17 block: -7; USP30 inh: 0

Results for Cc1cccc(C(=O)OCC(=O)c2ccc3c(c2)OCCO3)c1O ?
USP28 inh: 19; USP17 block: 5; USP30 inh: 1

What do the screens show for `CCCCCn1c(=O)[nH]c2cc(C(=O)NCCCN3CCN(c4cccc(Cl)c4)CC3)ccc2c1=O`?
USP28 inh: -8; USP17 block: -2; USP30 inh: -5

How did Cc1c(-c2nnc(-c3ccccc3Cl)o2)nnn1-c1ccccc1 do in these assays?
USP28 inh: 35*; USP17 block: 3; USP30 inh: 81*

How did O=C1NC2(CCN(C(=O)Nc3ccc(F)cc3)CC2)N=C1c1ccccc1 do in these assays?
USP28 inh: -10; USP17 block: -13; USP30 inh: 2

How did COc1ccc(S(=O)(=O)N2CCCCCC2c2sccc2C)cc1 (configuration not stated) do in these assays?
USP28 inh: -18; USP17 block: 19; USP30 inh: 30*

What do the screens show for `Cc1ccc(NC(=O)c2cc(-c3cccnc3)n(-c3ccc(F)cc3)n2)nc1`?
USP28 inh: 8; USP17 block: -13; USP30 inh: -4

How did O=C(Nc1ccccc1F)c1nc(-c2cn(-c3ccc(F)cc3)nn2)no1 do in these assays?
USP28 inh: 15; USP17 block: -4; USP30 inh: -17

Results for O=C(O)CCCCc1cc(O)cc(O)c1 ?
USP28 inh: -20; USP17 block: -44; USP30 inh: -78

Results for O=C(NC(c1ccccc1)c1nnc(N2CCOCC2)o1)c1cccc(F)c1 (configuration not stated) ?
USP28 inh: 3; USP17 block: 0; USP30 inh: 25

Results for OCCCN1C[C@H](Oc2ccccn2)[C@H]2C[C@@H]1Cc1c2[nH]c2ccccc12 ?
USP28 inh: -13; USP17 block: -8; USP30 inh: -87

Results for O=C(CCCn1c(=O)c2ccccc2n(CC(=O)NCc2ccccc2Cl)c1=O)NCc1ccc2c(c1)OCO2 ?
USP28 inh: 33*; USP17 block: 27; USP30 inh: 66*
